# Assay outcomes deposited in PubChem by National Center for Advancing Translational Sciences (NCATS).
# An excerpt weighted towards active compounds, which were near 2.3% of everything screened.
# FBPA coupling cs: inhibits coupling enzyme system, counter-screen for aldolase hits; coupling enzyme system counterscreen, AmpLite Red fluorescence; activity change, negative = inhibition, % at 58.2 µM, hits read low; hit rate 0.67% among 290,000; AID 2472; in the data active means activity change below about -30%
#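 Activity here indicates interference with the coupling reaction, not aldolase inhibition. Compounds at 57.5 uM final met coupling enzymes for 10 min at RT; substrate and AmpLite Red detection followed, with a 525/598 nm fluorescence read after 20 min.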
# Tau ThT inhib: tau fibrillization inhibition (ThT binding); hit rate 2.1% among 270,000; Potency, µM (doses to about 57.4 µM), without a hit: at the highest dose activity, negative = inhibition, hits mostly inhibitors; recombinant tau K18 P301L, heparin-induced fibrillization, ThT fluorescence; P10636; further: potency means the concentration at half of the fitted maximal effect; nearly all actives have a fitted effect of over 55% in size
# Target sequence (P10636 561-689 P618L limits assumed): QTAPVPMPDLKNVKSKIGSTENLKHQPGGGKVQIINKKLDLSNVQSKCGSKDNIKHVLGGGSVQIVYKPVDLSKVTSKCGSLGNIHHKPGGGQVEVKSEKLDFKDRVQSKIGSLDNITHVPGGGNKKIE
#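 Recombinant human tau K18 fragment […] carrying P301L, 15 uM unlabeled plus 0.24 uM Alexa 594-labeled, was fibrillized with 20 uM heparin in 100 mM sodium acetate pH 7 for 6 hr at 37 C; 30 uM ThT fluorescence read after 1 hr.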
# Tau FP inhib: blocks human tau fibril formation measured by polarization. K18 P301L tau heparin fibrillization, Alexa594 FP, 6 h. AID 1468. Potency, µM (top dose mostly 57.7 µM), inactives show at the top dose activity, negative = inhibition, most hits filed as inhibitors. P10636. hit rate 0.39% among 280,000; further: potency means the concentration at half of the fitted maximal effect; nearly all actives have a fitted effect of over 55% in size
#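 Read-out: fluorescence polarization of Alexa 594-labeled tau (0.24 uM), 555 nm excitation, 632 nm emission. Mixtures held 15 uM unlabeled K18 P301L, compound and 20 uM heparin, pH 7 acetate buffer, incubated 6 hr at 37 C.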
# USP1 inh: inhibitors of human USP1/UAF1 deubiquitinase. recombinant USP1/UAF1, Ub-Rhodamine cleavage fluorescence. O94782. AID 743255. hit rate 0.23% among 390,000. Potency, µM (top dose mostly 57.1 µM), inactives show at the highest dose activity change, negative = inhibition, hits mostly inhibitors; further: potency means the concentration at half of the fitted maximal effect; nearly all actives have a fitted effect of over 60% in size
#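 Step one: compound is pinned into 1nM USP1/UAF1 in HEPES pH 7.8 buffer with TCEP. Step two: 15 min room-temperature incubation. Step three: Ub-Rho (150nM final) starts cleavage, tracked by fluorescence over six one-minute reads.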
# Tau fluor cs: counter-screen for tau fibril formation inhibitors. Potency, µM (doses to about 57.7 µM), for inactives: top-dose activity change, negative = decrease. hit rate 0.93% among 280,000. tau K18 P301L Alexa594 fluorescence, heparin fibrillization. AID 1463; further: potency means the concentration at half of the fitted maximal effect; nearly all actives have a fitted effect of over 55% in size
#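 Human tau K18 P301L (15 uM unlabeled, 0.24 uM Alexa 594-labeled) in 100 mM sodium acetate pH 7 with 20 uM heparin, 6 hr at 37 C. ThT 30 uM added, 1 hr ambient; Alexa 594 FP and total fluorescence read at 555/632 nm.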
# The depositor's hits bear a star; ? = inconclusive; nt = not tested or not shown; ! = not confirmed by another sample; [ ] = another dose, or the depositor's remark. Unless noted, the call rests on the fitted dose curve; in most records, active means well fitted curve in the direction sought with a large enough effect; inconclusive means small, poorly fitted or top-dose-only effect, or another doubt; inactive means no such curve, though single readings can be large; an effect the other way counts as inactive or inconclusive. On the % scale 0 is the no-effect control and ±100 the full control effect.
SMILES,FBPA coupling cs,Tau ThT inhib,Tau FP inhib,USP1 inh,Tau fluor cs
COc1cccc(C2SCC(=O)N2c2ccc(Cl)cc2)c1OC (stereo not drawn),2,1%,?,-11%,1%
O=C(Oc1ccc(F)cc1C(=O)/C=C/c1cccs1)c1cccc([N+](=O)[O-])c1,-1,14µM*,10%,-9%,?
COc1cc2c(cc1OC)C(c1ccc(N(C)C)cc1)NCC2 (stereo not drawn),0,nt,nt,-19%,nt
COc1ccc(N)c2c1C(=O)c1ccccc1C2=O,-3,16µM*,?,-6%,-25%
Cc1c(Cl)cccc1NC(=O)c1ccc2c(c1)nnn2C1CCCC1,nt,-5%,-5%,-9%,-4%
Cc1ccc(C)n1-c1sccc1C(=O)O,0,32µM*,?,?,-25%
Cn1c(=O)c2c(nc(NCCO)n2C)n(C)c1=O,3,3%,5%,-11%,4%
CCN(CC)C(C)CN1c2ccccc2Sc2ccccc21 (stereo not drawn),-3,?,11%,nt,20µM*[quencher]
CC(=O)O[C@H]1C2=CO[C@H](C)[C@H]3[C@H]4C5=C([C@H](O)[C@H]6O[C@@H]6C5=O)[C@H](O[C@H]4C)[C@@]23C(=O)[C@H]2O[C@@H]21,0,?,?,nt,-9%[11.6 µM]
COc1ccc(Nc2ccc(OC)cc2)cc1,-41*,10µM*,?,-20%,?
CC(=O)N1C(=O)/C(=C2\SC(=S)N(NS(=O)(=O)c3ccc(C)cc3)C2=O)c2ccccc21,2,14µM*,?,?,?
COC(=O)C1(C(C)=O)CC2=CC[C@@H]3C(=O)N(c4ccccc4)C(=O)[C@@H]3[C@@H]2Cc2ccccc2[C@@H]1C[N+](=O)[O-] (stereo partly drawn),-3,?,4%,nt,3%
CC(/C=C1\SC(=S)N(CCC(=O)Nc2ccc(O)cc2)C1=O)=C\c1ccccc1,1,nt,nt,-18%,nt
CCCSc1cc(NCCOC(C)=O)c([N+](=O)[O-])c2nonc12,-39*,?,-6%,-15%,?
CC1=Nc2nc(N3CCCCC3)c(C#N)c3c4c(nc(c23)N1)N(c1ccc(C(C)C)cc1)C(=O)C4,0,13µM*,?,-20%,-30%
COc1ccc(Br)c(C(=O)Nc2cc3c(cc2N2CCCCC2)n(C)c(=O)c(=O)n3C)c1,nt,?,-1%,?,-12%
S=c1[nH]nc(-c2ccncc2)n1/N=C/C=C/c1ccco1,-10,?,-4%,-6%,-23%
COc1ccc(OCC(O)CNc2ccc(Br)cc2)cc1 (stereo not drawn),-13,?,14%,-22%,18µM*[quencher]
CCCC(=O)Nc1nc(C)c(-c2csc(Nc3cc(OC)ccc3OC)n2)s1,-1,?,?,-26%,14µM*[quencher]
COc1cccc(/C=C/C(=O)c2c(O)cc(C)oc2=O)c1O,-2,?,-4%,-29%,-27%
CCN(c1ccccc1)c1cc2ccccc2c(=O)[nH]1,-34*,nt,nt,25µM*,nt
CCCCC/C=C/C=C1/C(=O)C=C[C@@H]1C/C=C\CCCC(=O)O,3,16µM*!,?,nt,-4%
Oc1ccc(Cl)cc1/C=C/c1ccc2cccc(O)c2n1,-11,?,?,-27%,25µM*[quencher]
CC(=O)N1CCc2c(sc3nc(SCC(N)=O)n(-c4ccc(F)c(Cl)c4)c(=O)c23)C1,nt,9%,-9%,-3%,-5%
O=C(CN1CCCCC1)Nc1nnc(-c2ccccc2)s1,-3,-11%,-4%,-3%,-10%
SMILES,FBPA coupling cs,Tau ThT inhib,Tau FP inhib,USP1 inh,Tau fluor cs
Cc1ccc2c(c1)c1c(n2C)-c2[nH]ncc2CC1,0,?,5%,-18%,18µM*[quencher]
Cc1ccc(C)c(NC(=O)CCC(=O)N/N=C/c2cccnc2)c1,nt,nt,nt,-9%,nt
CCOc1ccc(Br)cc1CNCCSc1nnnn1-c1ccccc1,nt,-6%,1%,-20%,-6%
COc1ccc(NC(=O)Cc2cccc(F)c2)cc1S(=O)(=O)Nc1ccccc1Cl,0,nt,?,-14%,14µM*[quencher]
C/C(=C\C(=O)OCCCCCCCCC(=O)O)C[C@@H]1OCC(C[C@H]2O[C@H]2[C@@H](C)[C@H](C)O)[C@@H](O)[C@H]1O (stereo partly drawn),4,nt,nt,nt,nt
Cc1ccc(C(=O)NC(=S)/C=C2\N(C)c3ccccc3C2(C)C)cc1,-2,10µM*,3%,-4%,-16%
COc1cccc(-c2cc(=O)[nH][nH]2)c1,1,-10%,0%,-13%,-8%
O=C1C=CC(=O)C2=C1C1c3ccccc3C2c2ccccc21,-11,20µM*,35µM*,nt,?
CN=c1scc(-c2ccc(F)cc2)n1/N=C/c1ccc(O)c(O)c1,-9,10µM*,-1%,-23%,18µM*[quencher]
C=CCc1cccc(/C=N/NC(=O)CNc2ccccc2OC)c1O,0,?,?,-11%,16µM*[quencher]
COc1ccccc1CNC(=S)Nc1ccc2nc(N3CCN(C)CC3)cc(C)c2c1,-6,?,?,-9%,20µM*[quencher]
Cc1cccc(N(C)C(=O)CSc2nc3ncccc3o2)c1,nt,-10%,-1%,-10%,0%
Cn1c(=O)c(-c2ccc(F)cc2)nc2cnc(Nc3ccccc3)nc21,1,nt,nt,nt,nt
Cc1c(/C=N/NC(=O)CNc2ccccc2)c2ccccn2c1C(=O)c1ccc(Cl)cc1,2,?,?,-8%,?
Cc1cc(C(=O)N/N=C/c2ccccn2)n[nH]1,2,-4%,-1%,-13%,2%
C=C1CC2C(=O)N(Cc3ccccc3)C(C(=O)O)C1N2C(=O)OC(C)(C)C (stereo not drawn),3,nt,nt,nt,nt
O=C1C=C[C@@H](O)[C@H]2[C@@H]3C(=O)N(Cc4ccc5c(c4)OCO5)C(=O)[C@@H]3CC[C@H]12,-1,-9%[11.5 µM],?,nt,-1%[11.6 µM]
O=C(O)C1Nc2c(O)cc(Cl)c([N+](=O)[O-])c2C2C=CCC12 (stereo not drawn),-8,7.9µM*,14µM*,?,7.1µM*[quencher]
CCCc1cc(=O)[nH]c(Nc2cc(Cl)cc(Cl)c2)n1,nt,12%,11µM*,-11%,?
Cc1ccc(OCCNc2ccc(C(F)(F)F)cc2[N+](=O)[O-])cc1,-1,?,?,-21%,-12%
COc1ccc(NC(=O)C(c2ccc(C)cc2)N(C)C(=O)/C=C\c2ccc3c(c2)OCO3)cc1 (stereo not drawn),nt,-6%,-11%,11%,-25%
CN(C)c1ccc(NC(=O)CSc2nc(N)c(C(=O)Nc3ccc(N(C)C)cc3)s2)cc1,-1,2.5µM*,13%,-22%,13µM*[quencher]
CN(C)c1ccc(/C=C(\C#N)C(=O)Nc2nc3c(s2)CCN(Cc2ccccc2)C3)cc1,0,6%,2%,4.5µM*,-27%
Cn1c(=O)c(C#N)c(-c2ccc(F)cc2)c2cc(C(=O)c3cc(Cl)cc(Cl)c3O)cnc21,-1,14µM*,1%,-11%,-24%
